From PubChem BioAssay (EPA / NIEHS)
Results filed as inconclusive are left out. Active and inactive are the calls of the source. The calls were made as follows: active = hit-call score of the fitted dose curve at least 0.9, where 1 is the maximum; inconclusive = response in the unintended direction; inactive = score below 0.9.

How the values were obtained:
[1] = Tanguay_ZF_120hpf_TRUN_legacy: (Legacy) Oregon State University Tanguay Lab 120 Hour Post-fertilization zebrafish Assay for Truncated Body (AID 2283655)
Outline: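 Dechorionated Tropical 5D wild-type embryos placed singly from 6 hpf and statically exposed to 120 hpf at 28C, final DMSO 0.64%. Truncated body scored as present/absent by brightfield; not scored in dead embryos.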

[2] = Tanguay_ZF_120hpf_NC_legacy: (Legacy) Oregon State University Tanguay Lab 120 Hour Post-fertilization zebrafish Assay for Notochord and Tail Malformation (AID 2283656)
Outline: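 Dechorionated 5D zebrafish, 1/well from 6 hpf; static exposure to 120 hpf, 28C, sealed, dark; final DMSO 0.64% v/v. NC scored binary (present/absent); dead embryos not scored. Fit vs DMSO baseline, gain direction.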

Question: Which results are given for `Cc1cccc([N+](=O)[O-])c1`?
Answer: outcome [1]: inactive; outcome [2]: inactive

Question: For `Nn1cnnc1`, which outcome [1] is on record?
Answer: inactive

Question: And the outcome [2]?
Answer: inactive

Question: For `NS(=O)(=O)C(F)(F)C(F)(F)C(F)(F)C(F)(F)C(F)(F)C(F)(F)C(F)(F)C(F)(F)F`, which outcome [1] is on record?
Answer: inactive

Question: What does the source list for `CCOC(=O)C(O)(c1ccc(Cl)cc1)c1ccc(Cl)cc1`?
Answer: outcome [1]: inactive; outcome [2]: inactive

Question: For `CCCN(CCC)N=O`, which outcome [1] is on record?
Answer: inactive

Question: And the outcome [2]?
Answer: inactive

Question: Which results are given for `CCC(C)c1cc([N+](=O)[O-])cc([N+](=O)[O-])c1O` (stereo unspecified)?
Answer: outcome [1]: inactive; outcome [2]: inactive

Question: With `O=C(N[C@H]1CN2CCC1CC2)c1cc2ccoc2cn1` as the molecule, how does the outcome [1] read?
Answer: inactive

Question: What about the outcome [2] of the same molecule?
Answer: inactive

Question: With `ClC1=C(Cl)[C@]2(Cl)[C@@H]3[C@H]4C[C@H]([C@@H]5O[C@H]45)[C@@H]3[C@@]1(Cl)C2(Cl)Cl` as the molecule, how does the outcome [1] read?
Answer: inactive

Question: And the outcome [2]?
Answer: inactive

Question: For `Cc1cccc(C)c1N`, which outcome [1] is on record?
Answer: inactive

Question: With `Nc1ccc(-c2ccc(N)cc2)cc1` as the molecule, how does the outcome [1] read?
Answer: inactive

Question: And the outcome [2]?
Answer: inactive

Question: Which outcome [1] does the source give for `CN(C)CCO` here?
Answer: inactive

Question: And the outcome [2]?
Answer: inactive

Question: Which AC50 [1] does the source give for `CC(C)(O)C(=O)Nc1ccc([N+](=O)[O-])c(C(F)(F)F)c1` here?
Answer: 22.1 µM (active)

Question: And the outcome [2]?
Answer: inactive

Question: Which outcome [1] does the source give for `Clc1ccc(C(c2ccccc2Cl)C(Cl)(Cl)Cl)cc1` (stereo unspecified) here?
Answer: inactive

Question: And the outcome [2]?
Answer: inactive

Question: For `c1cc2ccc3cccc4ccc(c1)c2c34`, which outcome [1] is on record?
Answer: inactive

Question: And the outcome [2]?
Answer: inactive

Question: What does the source list for `O=C(O)C(F)(F)C(F)(F)C(F)(F)C(F)(F)C(F)(F)F`?
Answer: outcome [1]: inactive; outcome [2]: inactive

Question: For `N#Cc1ccc(N(CC(N)=O)CC(F)(F)F)cc1C(F)(F)F`, which outcome [1] is on record?
Answer: inactive

Question: What about the outcome [2] of the same molecule?
Answer: inactive

Question: With `Oc1ccc(Cl)cc1Cl` as the molecule, how does the outcome [1] read?
Answer: inactive

Question: What about the outcome [2] of the same molecule?
Answer: inactive

Question: With `CCCCCCOC(=O)c1ccccc1C(=O)OCCCCCC` as the molecule, how does the outcome [1] read?
Answer: inactive

Question: And the outcome [2]?
Answer: inactive

Question: What does the source list for `ClC(Cl)=C(c1ccc(Cl)cc1)c1ccc(Cl)cc1`?
Answer: outcome [1]: inactive; outcome [2]: inactive

Question: For `C[C@]12CCC(=O)C=C1CC[C@@H]1[C@@H]2CC[C@@]2(C)[C@H]1CC[C@]2(C)O`, which outcome [1] is on record?
Answer: inactive

Question: And the outcome [2]?
Answer: inactive

Question: With `C=CC(=O)NCNC(=O)C=C` as the molecule, how does the outcome [1] read?
Answer: inactive

Question: And the outcome [2]?
Answer: inactive

Question: With `CO/C=C(/C(=O)OC)c1ccccc1COc1cccc(C(F)(F)F)n1` as the molecule, how does the AC50 [1] read?
Answer: 7.84 µM (active)

Question: And the outcome [2]?
Answer: inactive

Question: Which outcome [1] does the source give for `Cc1cc(O)ccc1Cl` here?
Answer: inactive

Question: And the outcome [2]?
Answer: inactive

Question: For `Cc1cc(-c2ccc(N)c(C)c2)ccc1N`, which outcome [1] is on record?
Answer: inactive

Question: And the outcome [2]?
Answer: inactive

Question: Which outcome [1] does the source give for `Cc1ccccc1O` here?
Answer: inactive

Question: What about the outcome [2] of the same molecule?
Answer: inactive

Question: What does the source list for `Cc1cc2c3c(c1)C(c1ccccc1)=N[C@@H](NC(=O)c1ccncc1)C(=O)N3CC2`?
Answer: outcome [1]: inactive; outcome [2]: inactive

Question: Which results are given for `O=S(=O)(O)C(F)(F)C(F)(F)C(F)(F)C(F)(F)F`?
Answer: outcome [1]: inactive; outcome [2]: inactive

Question: With `CC(C)C(=O)OCC(C)(C)C(OC(=O)C(C)C)C(C)C` (stereo unspecified) as the molecule, how does the outcome [1] read?
Answer: inactive

Question: And the outcome [2]?
Answer: inactive

Question: Which results are given for `O=C(NC(=O)c1cc(F)c(F)cc1Cl)Nc1cc(F)ccc1N1CCC(C(=O)O)CC1`?
Answer: outcome [1]: inactive; outcome [2]: inactive

Question: With `C1CC2OC2CC1C1CO1` (stereo unspecified) as the molecule, how does the outcome [1] read?
Answer: inactive

Question: What about the outcome [2] of the same molecule?
Answer: inactive

Question: Which outcome [1] does the source give for `ClC1=C(Cl)[C@]2(Cl)[C@@H]3[C@@H](Cl)[C@H]4O[C@H]4[C@@H]3C1(Cl)C2(Cl)Cl` here?
Answer: inactive

Question: And the outcome [2]?
Answer: inactive

Question: For `Cc1ccccc1[N+](=O)[O-]`, which outcome [1] is on record?
Answer: inactive
